Only a selection was taken, and hits are over-represented in it overall.
CBX7 AlphaScr – inhibitors of human CBX7 binding to H3K27me3 peptide. O95931. AlphaScreen His6-CBX7 / biotin-H3K27me3 peptide binding; stronger effect = lower value. normalised signal (fraction of DMSO) (no concentration beside the values). 66,000 tested, 1.1% active. AID 1224903; in the data active means normalised signal below about 0.5
Target sequence (O95931 whole entry, looked up): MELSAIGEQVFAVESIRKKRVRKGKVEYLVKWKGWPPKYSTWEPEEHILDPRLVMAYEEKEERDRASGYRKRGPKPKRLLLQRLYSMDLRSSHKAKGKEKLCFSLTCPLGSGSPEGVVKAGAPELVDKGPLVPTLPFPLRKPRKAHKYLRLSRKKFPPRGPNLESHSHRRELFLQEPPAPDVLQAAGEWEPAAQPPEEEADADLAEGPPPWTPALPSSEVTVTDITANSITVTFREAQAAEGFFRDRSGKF
Numbers without * were called inactive.

SMILES	CBX7 AlphaScr
Cc1sc2nc(Cc3ccccc3)nc(Nc3ccccc3F)c2c1C	1.07
COc1ccc(C2CC(=O)N(CC(=O)N3CCCC3)c3ccccc3S2)cc1OC (stereo not given)	0.951
O=C(Nc1ccccc1-c1nc2ccccc2s1)c1ccccc1	1.01
CCCCN(CC)S(=O)(=O)c1ccc(C(=O)Nc2nnc(COC)o2)cc1	0.0616*
Cc1ccc(-c2nc3cnccn3c2Nc2ccc(C(C)C)cc2)cc1	0.912
Cc1csc2ncc(C(=O)Nc3ccc(F)c(F)c3)c(=O)n12	1.05
CCCN1CCCc2cc(CN(C(=O)Nc3ccc(Cl)c(Cl)c3)C(C)CC)ccc21 (stereo not given)	0.587
CCCCn1c(C(C)NC(=O)c2ccc(OC)c(OC)c2)nc2ccccc21 (stereo not given)	0.985
CC12C=CC3(CN(Cc4ccccc4)C(=O)C3C1C(=O)NCCc1ccccc1Cl)O2 (stereo not given)	1.07
CC(C)(C)NCC(=O)Nc1c2c(nc3c1CCC3)CCCC2	1.01
COC(=O)c1c[nH]n2c(NC3CCCCCC3)c(-c3cccc(OC)c3)nc12	0.495*
O=C(O)CN1C(=O)c2cccnc2Sc2ccccc21	1.01
COc1ccc(OC)c(NC(=O)c2c(NCc3sccc3C)sc3c2CCCC3)c1	0.493*
c1ccc(Nc2c(-c3ccc(N4CCOCC4)cc3)nc3ccccn23)cc1	1.15
CC1CN(S(=O)(=O)c2ccc(C(=O)Nc3nnc(C4CC4)o3)cc2)CC(C)O1 (stereo not given)	0.643
CCCCn1c(C2CC(=O)N(c3ccc(Br)cc3)C2)nc2ccccc21 (stereo not given)	1.15
Cc1cc(N2CCN(C)CC2)nc2ccc(NC(=O)CCC(=O)NCC3COc4ccccc4O3)cc12 (stereo not given)	0.993
CCc1nnc(NC(=O)c2ccc(S(=O)(=O)N(CCOC)CCOC)cc2)o1	0.504
Cc1ccc(N2C(=O)c3ccccc3C2Nc2ccc(Cl)cc2Cl)nc1 (stereo not given)	0.872
CC1CC(C)CN(S(=O)(=O)c2ccc(C(=O)Nc3nc(-c4ccncc4)cs3)cc2)C1 (stereo not given)	1.02
Cc1ccc(Cl)c(OCC(O)Cn2cnc3ccccc32)c1 (stereo not given)	0.675
COc1ccc2nc(Nc3nc4c(c(=O)[nH]3)CCCC4)nc(C)c2c1	0.899
CCOc1ccc2nc(C(=O)Nc3cccc(CC)c3)sc2c1	1.07
CCOc1ccc(CCNC(=O)c2ccc3c(c2)N(Cc2ccccc2)CCS3)cc1	0.848
Cc1ccccc1-c1nc(CS(=O)(=O)CC(=O)N2CCC(Cc3ccccc3)CC2)c(C)o1	0.489*
SMILES	CBX7 AlphaScr
O=C(Nc1ccc2oc(-c3ccccc3Cl)nc2c1)c1ncn[nH]1	0.0428*
COc1cccc(CNc2ccc3c(c2)ncn3C(C)C)c1OC	0.741
CC1(C)Cc2ccccc2-c2nnc(-c3cccnc3)n21	0.988
CC1CCN(Cc2cc(Cl)c(O)c3ncccc23)CC1	0.00286*
Cc1cccc2nc(-c3ccc(N(C)C)cc3)c(Nc3ccc4c(c3)OCO4)n12	0.836
COC(=O)c1c[nH]n2c(NC3CCC(C)CC3)c(-c3cccc(C)c3)nc12 (stereo not given)	0.238*
Cc1[nH]c2ccc(OC(F)(F)F)cc2c1CCNC(=O)c1cccc(F)c1F	0.956
Cc1ccc(CNc2ccc3c(c2)ncn3C(C)(C)C)cc1	0.408*
N#Cc1nc(COc2ccccc2Cl)oc1N1CCN(Cc2ccccc2)CC1	0.689
COC(=O)c1c[nH]n2c(NC3CCCC3)c(-c3ccc(C)cc3)nc12	0.503
CCOC(=O)c1nnn(-c2nonc2N)c1CN1CCC(C)CC1	0.955
CC(C)c1ccc(Nc2c(-c3ccccn3)nc3ccccn23)cc1	0.211*
CC(C)C(C(=O)Nc1nc(-c2ccc(Br)cc2)cs1)N1C(=O)c2ccccc2C1=O (stereo not given)	1.07
CCn1cc(C(=O)N2CCCCC2)c(=O)c2ccc(C)nc21	1.09
O=S(=O)(c1ccc(Cl)cc1)c1nc(/C=C/c2ccccc2)oc1NCc1ccco1	0.776
COc1ccc(Cl)cc1NC(=O)c1c(NCc2sccc2C)sc2c1CCCC2	0.388*
Cc1ccn2c(Nc3ccc(C(C)C)cc3)c(-c3ccccn3)nc2c1	0.00753*
CCOCCCNC(=O)c1cc(Nc2ccc(OC)cc2)nc2ccccc12	0.913
O=C(CC(C(=O)N1CCc2ccccc21)n1ccnc1)NC1CC1 (stereo not given)	1.02

High-throughput results deposited in PubChem by Bradner/Qi Labs at DFCI.
